Measurements taken from PubChem BioAssay (Tox21).
Records with an inconclusive call do not appear. Where a call stands in place of a potency, no number is given. Active and inactive are the calls of the source. Unless noted, the call rests on the fitted dose curve.

Experiment: p53 small molecule agonists, cell-based qHTS assay with rat liver microsomes: qHTS cell viability counter screen (AID 1963580); further: nearly all actives have a fitted effect of over 45% in size; further: potency means the concentration at half of the fitted maximal effect
Conditions: p53RE-bla HCT-116 + rat microsomes, ATP viability, 16 h; series mostly up to 66 µM
Method in brief: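 Viability is assessed in parallel with the p53 reporter read: HCT-116 p53RE-bla cells receive compounds plus rat microsomes and NADPH (0.5 mg/mL final apiece), incubate 16 h at 37 C, and then CellTiter-Glo luminescence is recorded.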

Row | SMILES | Potency
1 | CCCN1CCC[C@@H]2Cc3[nH]ncc3C[C@H]21 | inactive
2 | C=CC[C@]1(O)CC[C@H]2[C@@H]3CCC4=CC(=O)CCC4=C3C=C[C@@]21C | inactive
3 | NP(N)(=O)NC(=O)c1ccc(F)cc1 | inactive
4 | CCOC(=O)COc1ccc(Cl)cc1Cl | inactive
5 | CCOc1cccc(C2(N3CCN(c4ccccc4)CC3)CCC(C)CC2)c1 (stereo not given) | inactive
6 | COP(=O)(OC)Oc1ccc([N+](=O)[O-])cc1 | inactive
7 | COc1cc(Cl)c(OC)cc1Cl | inactive
8 | Cc1cccc(OP(=O)(Oc2cccc(C)c2)Oc2cccc(C)c2)c1 | inactive
9 | OP(O)c1ccccc1 | inactive
10 | Oc1ccc2ccc3cccc4ccc1c2c34 | inactive
11 | ClCc1cccc(Cl)c1 | inactive
12 | COP(=S)(OC)Oc1c(Cl)cc(C)cc1Cl | inactive
13 | CCOP(=S)(OCC)SCS(=O)(=O)CC | inactive
14 | CN(C)CCc1c[nH]c2cccc(O)c12 | inactive
15 | COP(N)(=S)Oc1ccccc1C(=O)OC(C)C (stereo not given) | inactive
16 | CNP(=O)(OC)Oc1ccc(C(C)(C)C)cc1Cl (stereo not given) | inactive
17 | Cc1cccc2sc3nncn3c12 | inactive
18 | CCC1(c2ccccc2)C(=O)NC(=O)NC1=O | inactive
19 | O=c1[nH]c(Cl)c(Cl)cc1Cl | inactive
20 | CC(=O)[O][Sn]([c]1ccccc1)([c]1ccccc1)[c]1ccccc1 | 1.62 µM (active)
21 | C=C(Cl)CSC(=S)N(CC)CC | inactive
22 | ClC(Cl)C(Cl)Cl | inactive
23 | CN(C)C(=O)Nc1cccc(OC(=O)NC(C)(C)C)c1 | inactive
24 | CNC(=O)Oc1ccc(N(C)C)c(C)c1 | inactive
25 | COP(=O)(OC)O/C(=C\Cl)c1cc(Cl)c(Cl)cc1Cl | inactive
26 | CC(C)(C)c1ccc(OP(=O)(Oc2ccccc2)Oc2ccccc2)cc1 | inactive
27 | CC[C@H]1C[C@H]2[C@@H]3CCC4=CC(=O)CC[C@@H]4[C@H]3CC[C@]2(C)[C@H]1O | inactive
28 | COC(=O)C(C)N(C(=O)c1ccco1)c1c(C)cccc1C (stereo not given) | inactive
29 | C#CC1(O)CCCCC1 | inactive
30 | CSc1ccc(C(=O)C(C)(C)N2CCOCC2)cc1 | inactive

Experiment: p53 small molecule agonists, cell-based qHTS assay: qHTS cell viability counter screen (AID 1963581); further: nearly all actives have a fitted effect of over 45% in size; further: potency means the concentration at half of the fitted maximal effect
Conditions: p53RE-bla HCT-116 viability, ATP luminescence, 16 h; series mostly up to 66 µM
Method in brief: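 HCT-116 p53RE-bla cells, 4,000/well, plated 5 h before compound pin transfer; 16 h at 37 C; bla substrate 2 h RT; then CellTiter-Glo, 30 min RT, luminescence.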

Row | SMILES | Potency
31 | CCCN1CCC[C@@H]2Cc3[nH]ncc3C[C@H]21 | inactive
32 | NP(N)(=O)NC(=O)c1ccc(F)cc1 | inactive
33 | COc1ccc(C(=O)c2c(C)n(CCN3CCOCC3)c3ccccc23)cc1 | inactive
34 | CCOC(=O)COc1ccc(Cl)cc1Cl | inactive
35 | CCOc1cccc(C2(N3CCN(c4ccccc4)CC3)CCC(C)CC2)c1 (stereo not given) | inactive
36 | COP(=O)(OC)Oc1ccc([N+](=O)[O-])cc1 | inactive
37 | COC(=O)N(C(=O)N1COC2(C(=O)OC)Cc3cc(Cl)ccc3C2=N1)c1ccc(OC(F)(F)F)cc1 (stereo not given) | inactive
38 | CC(Cc1ccccc1)NCCn1cnc2c1c(=O)n(C)c(=O)n2C (stereo not given) | inactive
39 | Cc1cccc(OP(=O)(Oc2cccc(C)c2)Oc2cccc(C)c2)c1 | inactive
40 | OP(O)c1ccccc1 | inactive
41 | Oc1ccc2ccc3cccc4ccc1c2c34 | inactive
42 | ClCc1cccc(Cl)c1 | inactive
43 | COP(=S)(OC)Oc1c(Cl)cc(C)cc1Cl | inactive
44 | CCOP(=S)(OCC)SCS(=O)(=O)CC | inactive
45 | CCN1CCC2(CC1)COc1cc3c(cc12)N(C(=O)c1ccc(-c2ccc(-c4nnc(C)o4)cc2C)cc1)CC3 | 42.2 µM (active)
46 | COP(N)(=S)Oc1ccccc1C(=O)OC(C)C (stereo not given) | inactive
47 | N#Cc1c(-c2ccc(Cl)cc2)[nH]c(C(F)(F)F)c1Br | inactive
48 | CNP(=O)(OC)Oc1ccc(C(C)(C)C)cc1Cl (stereo not given) | inactive

Row | SMILES | Potency
49 | Cc1cccc2sc3nncn3c12 | inactive
50 | COc1cc(CC(C)N)c(OC)cc1Br (stereo not given) | inactive
51 | O=C(CCl)C(Cl)Cl | inactive
52 | CCC1(c2ccccc2)C(=O)NC(=O)NC1=O | inactive
53 | O=c1[nH]c(Cl)c(Cl)cc1Cl | inactive
54 | CC(=O)[O][Sn]([c]1ccccc1)([c]1ccccc1)[c]1ccccc1 | 10.2 µM (active)
55 | C=C(Cl)CSC(=S)N(CC)CC | inactive
56 | ClC(Cl)C(Cl)Cl | inactive
57 | CC(=O)CCc1ccc2c(c1)OCO2 | inactive
58 | CN(C)C(=O)Nc1cccc(OC(=O)NC(C)(C)C)c1 | inactive
59 | CNC(=O)Oc1ccc(N(C)C)c(C)c1 | inactive
60 | COP(=O)(OC)O/C(=C\Cl)c1cc(Cl)c(Cl)cc1Cl | inactive
61 | CC(C)(C)c1ccc(OP(=O)(Oc2ccccc2)Oc2ccccc2)cc1 | inactive
62 | COC(=O)C(C)N(C(=O)c1ccco1)c1c(C)cccc1C (stereo not given) | inactive
63 | C#CC1(O)CCCCC1 | inactive
64 | CSc1ccc(C(=O)C(C)(C)N2CCOCC2)cc1 | inactive
65 | CCCCc1c(C)nc(NCC)nc1OS(=O)(=O)N(C)C | inactive

Experiment: p53 small molecule agonists, cell-based qHTS assay (AID 1963582; active means well fitted activation curve with a large enough effect in the signal ratio in the repeat runs, not every such curve was filed as active; the % refers to the signal ratio)
Conditions: HCT-116 p53RE-bla reporter, beta-lactamase FRET ratio, 16 h; series mostly up to 66 µM
Method in brief: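 Reporter line: p53RE-bla. Pre-incubation 5 h, 37 C, 5% CO2; compound (DMSO, pin tool) 16 h, 37 C; B/G FRET substrate 2 h RT; fluorescence intensity read.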

Row | SMILES | Potency
66 | CCCN1CCC[C@@H]2Cc3[nH]ncc3C[C@H]21 | inactive
67 | C=CC[C@]1(O)CC[C@H]2[C@@H]3CCC4=CC(=O)CCC4=C3C=C[C@@]21C | inactive
68 | NP(N)(=O)NC(=O)c1ccc(F)cc1 | inactive
69 | CCOC(=O)COc1ccc(Cl)cc1Cl | inactive
70 | CCOc1cccc(C2(N3CCN(c4ccccc4)CC3)CCC(C)CC2)c1 (stereo not given) | inactive
71 | COP(=O)(OC)Oc1ccc([N+](=O)[O-])cc1 | inactive
72 | COC(=O)N(C(=O)N1COC2(C(=O)OC)Cc3cc(Cl)ccc3C2=N1)c1ccc(OC(F)(F)F)cc1 (stereo not given) | inactive
73 | COc1cc(Cl)c(OC)cc1Cl | inactive
74 | CC(Cc1ccccc1)NCCn1cnc2c1c(=O)n(C)c(=O)n2C (stereo not given) | inactive
75 | Cc1cccc(OP(=O)(Oc2cccc(C)c2)Oc2cccc(C)c2)c1 | inactive
76 | OP(O)c1ccccc1 | inactive
77 | Oc1ccc2ccc3cccc4ccc1c2c34 | inactive
78 | ClCc1cccc(Cl)c1 | inactive
79 | COP(=S)(OC)Oc1c(Cl)cc(C)cc1Cl | inactive
80 | CCOP(=S)(OCC)SCS(=O)(=O)CC | inactive
81 | CN(C)CCc1c[nH]c2cccc(O)c12 | inactive
82 | CNP(=O)(OC)Oc1ccc(C(C)(C)C)cc1Cl (stereo not given) | inactive
83 | Cc1cccc2sc3nncn3c12 | inactive
84 | COc1cc(CC(C)N)c(OC)cc1Br (stereo not given) | inactive
85 | CCC1(c2ccccc2)C(=O)NC(=O)NC1=O | inactive
86 | C=C(Cl)CSC(=S)N(CC)CC | inactive
87 | ClC(Cl)C(Cl)Cl | inactive
88 | CC(=O)CCc1ccc2c(c1)OCO2 | inactive
89 | CN(C)C(=O)Nc1cccc(OC(=O)NC(C)(C)C)c1 | inactive
90 | CNC(=O)Oc1ccc(N(C)C)c(C)c1 | inactive
91 | COP(=O)(OC)O/C(=C\Cl)c1cc(Cl)c(Cl)cc1Cl | inactive
92 | CC(C)(C)c1ccc(OP(=O)(Oc2ccccc2)Oc2ccccc2)cc1 | inactive
93 | COC(=O)C(C)N(C(=O)c1ccco1)c1c(C)cccc1C (stereo not given) | inactive
94 | C#CC1(O)CCCCC1 | inactive
95 | CSc1ccc(C(=O)C(C)(C)N2CCOCC2)cc1 | inactive
